The list is not random: actives were taken first. Their share in the collection is about 2.9%.
FBA Mtb inh = Mtb fructose-bisphosphate aldolase inhibition; purified M. tuberculosis FBA, fluorescence read-out; inhibition, % at 1 µM; 360,000 compounds, 2.3% hits; AID 588726; in the data active means inhibition above about 27%;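 further: 0% = vehicle and 100% = reference inhibitor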
Target sequence (P9WQA3 whole entry, looked up): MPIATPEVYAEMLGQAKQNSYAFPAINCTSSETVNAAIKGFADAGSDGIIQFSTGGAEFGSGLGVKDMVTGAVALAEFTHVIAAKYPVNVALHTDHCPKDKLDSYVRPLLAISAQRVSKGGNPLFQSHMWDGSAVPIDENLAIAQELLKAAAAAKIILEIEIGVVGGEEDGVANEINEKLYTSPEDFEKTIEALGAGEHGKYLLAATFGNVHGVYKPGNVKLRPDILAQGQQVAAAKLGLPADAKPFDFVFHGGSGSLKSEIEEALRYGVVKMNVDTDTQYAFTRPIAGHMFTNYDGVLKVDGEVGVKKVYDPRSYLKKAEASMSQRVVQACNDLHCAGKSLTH
FadD28 FP inh = blocks FadD28 binding to the bisubstrate probe | 360,000 compounds, 0.22% hits | inhibition, % at 12.5 µM | fluorescence polarization; in the data active means inhibition above about 8.5%, passing the limit was not always enough
GDH-TPI inh = GDH-TPI coupled enzyme inhibition counter-screen; GDH-TPI coupled enzyme counterscreen, NADH absorbance; inhibition, % at 4.8 µM; 360,000 compounds, 1.2% hits; in the data active means inhibition above about 30%;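 further: 0% = DMSO wells and 100% = wells lacking the enzyme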
BioA inh = BioA (M. tuberculosis) enzyme inhibition. purified M. tuberculosis BioA enzyme, plate reader. inhibition, % at 9.99 µM. 360,000 compounds, 0.096% hits; in the data active means inhibition above about 40%
Mtb hypoxia inh = inhibitors of hypoxia-regulated fluorescent reporter in Mycobacterium tuberculosis. M. tuberculosis hypoxia-regulated fluorescent reporter, fluorescence. fluorescence inhibition, % (concentration not given with the values). 300,000 compounds, 0.1% hits. AID 1159583; in the data active means fluorescence inhibition mostly above about 23%, no sharp cut-off; inactive means mostly below about 17%
An asterisk follows results filed as active; i = inactive; u = inconclusive; x = not tested or not shown; + = active, no number.

SMILES	FBA Mtb inh	FadD28 FP inh	GDH-TPI inh	BioA inh	Mtb hypoxia inh
O=C(NCc1ccco1)c1ccc(=O)oc1	-0.7	0.3	49.7*	0.4	x
CCN1CC2C3C(=O)N(Cc4ccccc4)C(=O)C3[C@](Cc3ccccc3)(C1=O)N2C(=O)c1ccc(Br)cc1 (stereo not given in full)	x	x	x	x	-2.6
COC(=O)c1ccc(-c2ccc(/C=N/NC(=O)Cc3nnc(N)s3)o2)cc1	27.6*	-4.0	36.6*	x	x
CN(C)CCCNC(=O)C[C@@H]1CC[C@H]2[C@H](COc3ccc(NC(=O)c4ccccc4F)cc3C(=O)N2C)O1	x	x	x	-0.8	x
C[C@H]1CN([C@@H](C)CO)C(=O)c2cc(NC(=O)CCCN(C)C)ccc2O[C@@H]1CN(C)S(=O)(=O)c1ccc(Cl)cc1	x	x	x	-2.1	x
C=CC[C@@H](CC(=O)N[C@@H](CO)Cc1ccccc1)C(=O)N[C@H](COC(=O)[C@@H](CC=C)Cc1ccc(F)cc1)Cc1ccccc1	0.1	-1.2	1.3	-1.6	x
COc1cccc(Nc2nc3ccccc3nc2NS(=O)(=O)c2cccs2)c1	17.4	0.8	37.3*	-1.1	-1.8
Cc1cc(NCc2ccccn2)n2c(nc3ccccc32)c1C#N	21.2	-4.1	-0.3	x	2.8
O=C(c1ccccc1)N1CC[C@@H]2[C@H]1c1cc(C#Cc3ccccc3F)ccc1N[C@@H]2CO	x	x	x	-3.8	x
CN(C)c1cccc(NC2=CC(=[N+]3CCOCC3)CC(C)(C)C2)c1	-0.4	-0.6	37.1*	-0.2	7.7
CCOc1cc(/C=N/Nc2nc3ccccc3[nH]2)cc(Br)c1OCC(=O)N(C)C	2.7	1.6	34.0*	-1.9	x
COc1cc(C=C2SC(=O)N(c3ccc(Cl)cc3)C2=O)cc([N+](=O)[O-])c1O	x	x	x	x	0.7
CCn1c(SCC(=O)NC2CCCCC2)nnc1-c1cccs1	4.7	-2.5	6.4	1.7	-2.2
O=C(O)CC/C(=C\c1ccc(N2CCCC2)c([N+](=O)[O-])c1)c1nc2ccccc2s1	-5.1	u	18.2	x	6.8
COc1cccc(-c2c(-c3cc(OC)cc(OC)c3)n(C)c3ccc(-c4ccc(OC)nc4)cc23)c1	0.7	-3.5	3.1	-0.7	-5.0
Cc1nn2cc(-c3ccc(Cl)cc3)nc2s1	-0.3	-0.6	16.8	-2.6	1.0
COCC(=O)/C=C1\Sc2ccccc2N1C	-6.1	u	36.6*	-0.2	11.3
Cc1nn(-c2ccccn2)c2c1-c1nc(N3CCOCC3)ncc1CC2	113.7*	-3.2	16.7	x	11.1
CN(C)CCNC(=O)c1cc2c(s1)-c1ccccc1OC2	+	-3.9	31.8*	-0.3	8.9
CCC(=O)Oc1ccc2c(C)c(Cl)c(=O)oc2c1	+	-5.6	4.4	1.9	x
CNC[C@@H]1Oc2cc(C#CC3CCCCC3)ccc2S(=O)(=O)N([C@@H](C)CO)C[C@@H]1C	x	x	x	-3.7	x
COc1ccc(-c2cc(=O)oc3c(C)c(OCC(=O)N[C@@H](Cc4ccc(O)cc4)C(=O)O)ccc23)cc1	1.1	-12.7	20.6	2.4	x
CCC(=O)c1ccc(OCC(=O)Nc2cccc(S(=O)(=O)N3CCCCCC3)c2)cc1	-2.8	13.1*	3.8	1.1	5.0
c1cc(-c2ccoc2)n2ccnc2c1	21.7	-3.1	0.9	-2.5	x
CC(=O)Nc1ccc(-c2ccccc2)s1	2.4	2.2	4.7	-1.2	x
SMILES	FBA Mtb inh	FadD28 FP inh	GDH-TPI inh	BioA inh	Mtb hypoxia inh
CO[C@@H]1CN(C)C(=O)c2ccc(NC(=O)C3CC3)cc2OC[C@H](C)N(Cc2ccccc2)C[C@@H]1C	x	x	x	0.9	x
COc1ccccc1-c1coc2c(CN(C)C)c(O)ccc2c1=O	188.3*	-2.3	21.9	-0.6	10.1
O=C(O)c1cccc2cccc(-c3c4ccc(=O)c(O)c-4oc4c(O)c(O)ccc34)c12	-1.5	43.7*	9.5	x	x
Cc1ccn2c(NC3CCCCC3)c(-c3cccc(SC4CCCCC4)c3)nc2c1	20.5	-5.5	1.8	-3.9	x
O=C(NCc1ccco1)c1cccc2c1C(=O)c1ccc(C=Cc3ccccc3)cc1S2(=O)=O	x	x	x	x	10.1
CCOC(=O)c1sc(NC(=O)c2ccc(C)o2)nc1C	-1.8	-2.9	23.3	-1.9	-0.5
Cc1c(-c2c(C#N)c(N)nc3c2CCCCCC3)cnn1C	+	-0.6	14.9	0.0	x
COc1ccc(CN(C)C[C@@H]2Oc3ccc(NC(=O)Nc4ccc5c(c4)OCO5)cc3C(=O)N([C@@H](C)CO)C[C@H]2C)cc1	x	x	x	7.1	x
CCOC(=O)C1=C(C)NC(SC)=C(C#N)C1CC(C)C (stereo not given)	1.9	-2.1	32.4*	2.5	9.2
CC(C)NC(=O)Nc1ccc2c(c1)CC(=O)N([C@H](C)CO)C[C@H](C)[C@@H](CN(C)CC1CCCCC1)O2	x	x	x	1.2	x
COc1ccc2cc(C(=O)C3CCCN(C(=O)Cc4c(C)noc4C)C3)ccc2c1 (stereo not given)	181.7*	-2.6	12.8	1.9	4.5
CCOC(=O)c1c(-c2ccc(OC)cc2)oc2ccc(OCC(N)=O)cc12	+	-0.7	-1.7	-0.5	5.8
Cc1cc(NCCCO)n2c(nc3ccccc32)c1C#N	181.3*	-1.7	10.1	-2.0	6.3
CN(C)c1ccc(/C=N\Nc2ccccn2)cc1	2.4	-1.4	75.7*	-1.8	x
Cc1nc(NC(=O)c2ccc(Br)s2)sc1C(=O)N(C)C	0.2	-0.4	34.7*	x	7.9
Cc1ccc(/C=N/Nc2ccc3c(C(F)(F)F)cc(C(F)(F)F)nc3n2)cc1	-0.3	-5.0	-2.5	-0.5	x
CCCC(=O)Nc1ccc2c(c1)OC[C@@H](C)N(Cc1cccc(F)c1)C[C@@H](C)[C@@H](OC)CN(C)C2=O	x	x	x	0.2	x
C[C@H]1CN([C@@H](C)CO)C(=O)c2cc(NS(=O)(=O)c3ccccc3)ccc2O[C@H]1CN(C)Cc1ccc(C(=O)O)cc1	x	x	x	0.9	x
COc1ccc(/C=N/Nc2cc(=O)n(C)c(=O)n2C)cc1OC	12.6	0.5	34.0*	x	x
Cc1cccn2c(=O)c(/C=C(\C#N)C(=O)NC3CCS(=O)(=O)C3)c(N3CCC(C(N)=O)CC3)nc12 (stereo not given)	191.6*	-2.7	0.0	x	-3.3
BrC(/C=C\c1ccccc1)=N/Nc1nc(N2CCOCC2)nc(N2CCOCC2)n1	-3.5	0.1	45.0*	x	x
CCCCNC(=O)c1cc2c(=O)n3cccc(C)c3nc2n(Cc2ccncc2)c1=N	151.1*	-0.8	-1.2	1.6	0.8
CCN(CC)c1ccc(C(=O)c2ccccc2C(=O)O)c(O)c1	-5.8	2.7	42.0*	-0.5	-4.6
C[C@@H]1CN([C@@H](C)CO)C(=O)c2cc(-c3ccncc3)cnc2O[C@@H]1CN(C)C(=O)C1CC1	x	x	x	-1.1	x
CCOC(=O)C(/C=C(\C#N)C(=O)OCC)=C(/N)N1CCN(c2ccc(Cl)cc2)CC1	-1.1	-0.2	58.5*	1.3	0.9
SMILES	FBA Mtb inh	FadD28 FP inh	GDH-TPI inh	BioA inh	Mtb hypoxia inh
N#Cc1ccc(-c2cccc3nccn23)cc1	177.9*	-3.3	4.4	2.1	x
O=C(C[C@H]1CC[C@H](NC(=O)Nc2cccc(F)c2)[C@@H](CO)O1)NCC1CC1	x	x	x	1.9	x
Cc1cc(C(=O)N/N=C/c2ccc(-c3ccccc3Cl)o2)n[nH]1	2.1	-0.8	34.5*	-1.0	x
Cc1cc(=O)oc2cc(OCC(=O)NCCCN3CCCC3=O)c(Cl)cc12	6.2	-2.7	5.5	0.5	4.9
COc1ccc2c(c1)-c1ccccc1S(=O)(=O)N2C(C)=O	30.7*	2.0	13.4	-2.7	10.6
COc1ccc2nc(/C=N/NC(=O)CCNC(=O)OC(C)(C)C)ccc2c1	68.7*	-2.3	52.4*	x	x
COc1ccc(/C=N/Nc2ccccn2)cc1OC	0.3	-1.4	33.0*	2.9	x
N#C/C(=C/c1ccc(-c2ccc(S(N)(=O)=O)cc2)o1)c1nc2ccccc2s1	-15.1	20.5*	7.4	x	3.2
CCc1ccccc1NC(=O)c1cnc2scc(C)n2c1=O	-0.6	-2.2	1.4	1.1	4.4

Screening data deposited in PubChem by several laboratories.
